# Source: PubChem
# S2 tox: Viability Counterscreen for Primary qHTS for Inhibitors of ATXN expression | S2 cells (HEK-293 line with an ATXN2-luciferase reporter) viability, CellTiter-Fluor protease fluorescence, 24 h | Potency, µM (highest dose often 56.7 µM), actives largely listed as cytotoxic | actives 0.49% (n = 400,000) | AID 651635, 2014; note: nearly all actives have a fitted effect of over 40% in size
# D3 ag: qHTS of D3 Dopamine Receptor Agonist: qHTS. D3R DiscoveRx beta-arrestin cells, luminescence, 90 min. max activation, %. actives 0.58% (n = 410,000); in the data active = max activation above about 30%
# Target sequence (P35462 whole entry, looked up): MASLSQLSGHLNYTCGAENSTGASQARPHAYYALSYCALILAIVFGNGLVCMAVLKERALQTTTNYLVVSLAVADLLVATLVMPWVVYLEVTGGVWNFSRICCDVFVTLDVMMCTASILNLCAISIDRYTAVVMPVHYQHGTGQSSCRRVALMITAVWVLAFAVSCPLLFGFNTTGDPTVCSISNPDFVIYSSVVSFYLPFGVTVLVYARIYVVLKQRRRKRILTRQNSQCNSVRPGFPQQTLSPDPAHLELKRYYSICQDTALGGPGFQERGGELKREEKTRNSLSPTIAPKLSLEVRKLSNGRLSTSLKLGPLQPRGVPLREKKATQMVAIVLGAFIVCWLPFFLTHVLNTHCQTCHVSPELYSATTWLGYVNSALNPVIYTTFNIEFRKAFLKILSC
#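 Agonist mode: compounds and dopamine controls were applied to plated cells for 90 min at 37 degrees C after an overnight attachment at 1500 cells/well. Luminescent read-out followed 30 - 60 minutes at room temperature with DiscoveRx detection reagent.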
# Integrin act MD: qHTS for Activators of Integrin-Mediated Alleviation for Muscular Dystrophy. alpha7betagal myoblasts, beta-gal FDG fluorescence, 48 h. Potency, µM (series often up to 38.3 µM), hits mostly activators. actives 0.064% (n = 350,000). AID 624291, 2012; note: nearly all actives have a fitted effect of over 60% in size
#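 Alpha7betagal+/- myoblasts (passage 13) were plated 16-24 hr, then exposed to compounds (1:260 dilution of DMSO stock) for 48 hours at 37C. After MPER lysis, β-galactosidase reporter activity was read as FDG fluorescence (ex 480/em 540) after 30 minutes.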
# ATXN2 expr inh: Primary qHTS for Inhibitors of ATXN expression | HEK-293 ATXN2-luciferase reporter, luminescence, 24 h | actives 0.72% (n = 360,000) | Potency, µM (titrated, usually from 57 µM), usual class: inhibitors; note: nearly all actives have a fitted effect of over 55% in size
#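 ATXN2-luciferase reporter cells (luciferase flanked by upstream and downstream ATXN2 gene portions) were treated 24 h at 37 °C with compounds at up to 57 uM. SteadyGlo luminescence gave expression; GF-AFC fluorescence gave viability.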
# DRD3 antagonist: qHTS of D3 Dopamine Receptor Antagonist: qHTS; D(3) dopamine receptor (Homo sapiens), P35462; D3R cells, DiscoveRx beta-arrestin luminescence, antagonist mode; active compounds read low; max response, negative = inhibition, %; actives 2.5% (n = 360,000); AID 652054, 2013; in the data active = max response below about -50%; inconclusive = no clear call, values can overlap the other calls
#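 Cells expressing the human receptor were seeded at 1500 cells/well, incubated overnight at 37 degrees C in 5% CO2, then exposed to library compounds with dopamine controls for 90 minutes at 37 degrees C before luminescent detection.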
# IL1B secr inh: qHTS for Inhibitors of Inflammasome Signaling: IL-1-beta AlphaLISA Primary Screen. THP-1 LPS/ATP IL-1B secretion, AlphaLISA, 16 h; active compounds read low. activity change, % at 57.5 µM. actives 4.7% (n = 360,000); in the data active = activity change below about -50%; inconclusive = mostly about -30% to -49%
#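 THP-1 cells pretreated 1 hr with compounds (up to 57.5 uM final), then stimulated with LPS (250 ng/mL final) plus ATP (1.25 mM final); secreted IL-1B measured by AlphaLISA after 16 hr, decreased signal indicating inhibition.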
# A number is an active result; . = inactive; ? = inconclusive; / = not tested or not shown; [ ] = dose if it differs, or a comment. Hits are enriched below; roughly 7% of the tested compounds scored in any of these assays. Unless noted, calls come from the whole dose curve; as a rule, active = well fitted curve in the direction sought with a large enough effect; inconclusive = small, poorly fitted or top-dose-only effect, or another doubt; inactive = no such curve, though single readings can be large; an effect the other way counts as inactive or inconclusive.
SMILES,S2 tox,D3 ag,Integrin act MD,ATXN2 expr inh,DRD3 antagonist,IL1B secr inh
COc1ccc(CNc2nc(-c3cccnc3)nn2C(=O)CC(C)C)cc1,.,.,.,.,.,.
CCOc1ccc(C(=O)NC(C(=O)NCc2cccnc2)C(C)C)cc1 (centres undefined),.,.,.,.,.,.
CCOc1cc(/C=N/NC(=O)c2cccc([N+](=O)[O-])c2)ccc1OS(=O)(=O)c1ccccc1,.,.,.,.,-61,.
OC(COc1ccccc1)Cn1c2ccccc2c2ccccc21 (centres undefined),.,.,.,.,.,.
COc1ccc(NC2SC(=O)N(CC(=O)O)C2=O)cc1 (centres undefined),.,.,.,.,.,.
O=[N+]([O-])c1cccc(-c2ccc(SCc3cccnc3)nn2)c1,.,.,.,.,.,-80
CC(C)CCN(C(=O)Nc1ccc(Cl)c(Cl)c1)C1CCN(C(C)C)CC1,/,.,/,/,/,/
COc1ccccc1CNC(=O)[C@H](C)NC(=O)C1CCN(C(=O)[C@@H](N)Cc2ccccc2)CC1,?,.,.,.,.,.
OCCCn1c(-c2ccc(F)cc2)csc1=Nc1ccc(F)cc1,?,.,/,.,/,/
CCOC(=O)C1CCN(Cc2cnc(Oc3ccc(Cl)cc3C)s2)CC1,.,.,.,.,-58,.
COc1ccc(C)cc1NC(=O)C(C)N(c1ccc(C)cc1)S(C)(=O)=O (centres undefined),.,.,.,.,.,.
COc1cc(/C=N/N2CCN(Cc3ccccc3)CC2)cc(OC)c1OC,.,.,.,/,.,.
Cc1cccc(NC(=S)NC(C)C(c2ccccc2)N2CCN(C)CC2)c1C (centres undefined),.,.,.,.,.,-50.5
Cc1ccccc1N/N=C1\CCCNC1=O,.,.,.,.,.,-54
CN(C)CCCN(C(=O)c1ccco1)c1nc(-c2ccc(Cl)cc2)cs1,.,.,.,/,?,-53.7
NC(=O)CSc1nnc(Cc2cccs2)n1C1CCCCC1,?,.,.,.,.,.
O=C(NCC1CCCO1)c1cccc(S(=O)(=O)N2CCOCC2)c1 (centres undefined),.,.,.,.,.,.
O=C(NCCN1CCN(c2cccc(Cl)c2)CC1)Nc1ccccc1C(F)(F)F,.,.,/,.,/,/
CC(CCc1ccccc1)NC(=O)COC(=O)c1ccc(S(C)(=O)=O)c([N+](=O)[O-])c1 (centres undefined),?,.,.,?,-78,-108
Cc1ccc(C)c(-c2cc(C(=O)Nc3cccnc3)c3ccccc3n2)c1,.,.,.,.,.,.
Cc1nn(-c2nc3ccccc3s2)c(C)c1Oc1ccccc1O,?,.,?,.,.,-79
CCCS(=O)(=O)N1CCCC(C(=O)c2cccc(Cl)c2)C1 (centres undefined),.,.,6.31µM,.,-67.8,.
NS(=O)(=O)c1ccc(CCNS(=O)(=O)c2ccc(Cl)s2)cc1,/,.,.,/,.,.
CN(C)CCOc1ccccc1Cc1ccccc1,.,.,/,.,-75,.
Cc1ccc(C)c(S(=O)(=O)NC(C)C(=O)Nc2ccc(-c3nc4ccccc4s3)cc2)c1 (centres undefined),?,51,.,.,.,.
SMILES,S2 tox,D3 ag,Integrin act MD,ATXN2 expr inh,DRD3 antagonist,IL1B secr inh
CCn1c(=S)sc2c(=O)[nH]c(C)nc21,?,.,.,.,.,.
N#Cc1c(CSCC(=O)O)cc(=O)n2c1[nH]c1ccccc12,.,.,.,.,.,.
Cc1ccc(NC(=O)CN(C)C(=O)c2cccnc2Nc2cccc(C(F)(F)F)c2)cc1,?,.,.,.,.,-79
O=C(c1ccc(Cl)c([N+](=O)[O-])c1)N(Cc1cccc(Cl)c1)C1CCS(=O)(=O)C1 (centres undefined),.,.,.,.,?,-93.2
O=C(CCl)NCc1c(Cl)cccc1-n1cccc1,?,.,.,.,.,-76
COc1cccc(C(=O)NC2CCCc3c2cnn3-c2cc(C)cc(C)c2)c1 (centres undefined),.,.,.,.,.,-58
CCCCN(C)C(=O)C1CCN(Cc2cccnc2)CC1,.,.,?,.,.,.
CCOc1ncccc1C(=O)N(C)CC(=O)Nc1ccc(C)cc1,.,.,.,.,.,.
Cc1cc(-c2onc(C)c2C(=O)Nc2ccc(C(F)(F)F)cc2)no1,.,.,.,.,.,.
Cc1ccnc(-n2c(C)cc(/C=N/NC(=O)COc3cccc4cccnc34)c2C)c1,.,.,.,.,.,-53.7
Cn1c(=O)c([N+](=O)[O-])c(-n2ccnc2)c2ccccc21,/,.,.,?,-51,-101
CCOc1ccc(C(=O)Nc2ccc3c(c2)OCCO3)cc1OC,.,.,.,.,.,.
Cc1nn(C)c(C)c1S(=O)(=O)NC1CCCc2ccccc21 (centres undefined),.,.,.,.,.,.
COCCNC(=O)C(=O)NCC(c1cccnc1)N1CCN(c2ccccc2OC)CC1 (centres undefined),.,.,/,.,/,/
O=C(c1ccco1)N1CCCC(c2nc(-c3ccc(S(=O)(=O)NCc4ccccc4)cc3)no2)C1 (centres undefined),?,.,.,28.2µM,.,?
CCc1ccc2[nH]c(=O)c(CN(Cc3ccc4c(c3)OCO4)Cc3nnnn3C3CCCC3)cc2c1,?,35,.,?,.,-66
Cc1sc2ncnc(OCC(=O)NCc3cccs3)c2c1C,.,.,.,.,-83,.
CN1C/C(=C\c2ccc(N3CCOCC3)cc2)C(=O)/C(=C/c2ccc(N3CCOCC3)cc2)C1,?,.,.,?,.,-103.3
CCOc1ccc2nc(NC3=NC(c4ccc(OC)cc4)CC(=O)N3)nc(C)c2c1 (centres undefined),8.9µM,.,.,8.9µM,.,-103
COc1ccc(NS(=O)(=O)c2cc(NC(=O)c3ccco3)ccc2N2CCCC2)cc1,.,.,.,.,-56,.
Cc1cccc(-c2nc(C#N)c(N3CCCCCC3)o2)c1,.,.,.,.,.,-57
